Only some compounds are listed: those with a hit (about 11% of all), similar ones and a draw of the others.
AmpC no deterg – qHTS Inhibitors of AmpC Beta-Lactamase (assay without detergent). AmpC nitrocefin hydrolysis, absorbance 480 nm, 0.0001% Triton. Potency, µM (highest dose often 57.1 µM), usual class: inhibitors. 330,000 tested, 0.52% active. P00811; further: nearly all actives have a fitted effect of over 20% in size
Target sequence (P00811 whole entry, looked up): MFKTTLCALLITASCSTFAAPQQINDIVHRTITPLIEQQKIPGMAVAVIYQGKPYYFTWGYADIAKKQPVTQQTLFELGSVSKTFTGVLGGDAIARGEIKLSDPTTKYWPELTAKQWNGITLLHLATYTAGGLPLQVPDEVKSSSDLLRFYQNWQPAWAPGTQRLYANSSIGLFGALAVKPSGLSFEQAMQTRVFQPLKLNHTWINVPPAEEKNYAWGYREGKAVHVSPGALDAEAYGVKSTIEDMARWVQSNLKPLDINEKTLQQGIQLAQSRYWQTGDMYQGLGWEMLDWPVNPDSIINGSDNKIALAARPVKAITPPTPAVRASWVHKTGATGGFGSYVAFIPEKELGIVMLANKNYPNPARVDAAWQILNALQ
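20 mM phosphate pH 7.0 + 0.01% (detergent screen) or 0.0001% Triton X-100; 5.3 nM AmpC reagent; cpd preinc 15 min RT; nitrocefin (800 uM stock) to start; A480 q20 s × 4 min; Activity was normalised to no-enzyme and no-compound control wells.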
Pf growth 48h – Primary qHTS for delayed death inhibitors of the malarial parasite plastid, 48 hour incubation; P. falciparum luciferase growth in erythrocytes, 48 h; Potency, µM (series often up to 28.7 µM), usual class: inhibitors; 310,000 tested, 5.9% active; AID 504832, 2011
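Luminescence readout; reporter = integrated firefly luciferase in P. falciparum. RBC culture at 2% hematocrit, 0.1% parasitemia final, 37 C/5% CO2; decreased signal taken as growth inhibition.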
AMA1 RON2 block – qHTS for Inhibitors of AMA1-RON; Towards Development of Antimalarial Drug Lead: Primary Screen. AlphaScreen AMA1-biotinylated RON2 peptide binding. Potency, µM (highest dose often 58.2 µM), usual class: inhibitors. 360,000 tested, 0.2% active; further: nearly all actives have a fitted effect of over 45% in size
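AMA1 (3D7) with his tag at 25 nM final met compounds first, then biotinylated RON2 peptide at 25 nM; detection used donor plus acceptor beads, 10 µg/mL apiece, read by AlphaScreen after 30 min at room temperature.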
HCV inh – qHTS Assay for Inhibitors of Hepatitis C Virus (HCV); Huh7.5.1 HCVcc-Cre infection, luciferase reporter, 44 h; Potency, µM (doses to about 41.8 µM), actives largely listed as inhibitors; 340,000 tested, 3.4% active; AID 651820, 2012
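Seed cells (1,000/well) for 4 h; treat with compound and infect with HCVcc-Cre, moi about 0.5. Incubate 44 h, then detect luciferase activity.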
Pf growth 96h – Primary qHTS for delayed death inhibitors of the malarial parasite plastid, 96 hour incubation; P. falciparum luciferase reporter growth, 96 h; Potency, µM (highest dose often 28.7 µM), most hits filed as inhibitors; 320,000 tested, 6.9% active; AID 504834, 2011
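Luminescence readout: decreased luciferase signal marks inhibited growth of reporter-expressing P. falciparum in infected red cells (2% hematocrit, 0.05% parasitemia final), exposed to compound two generations (96 h, 37 C, 5% CO2).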
AmpC detergent – qHTS Inhibitors of AmpC Beta-Lactamase (assay with detergent); AmpC hydrolysis of nitrocefin, absorbance 480 nm, 0.01% Triton; AID 485294, 2010; Potency, µM (doses to about 114 µM), usual class: inhibitors; 370,000 tested, 0.041% active; P00811; further: nearly all actives have a fitted effect of over 25% in size
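AmpC (5.3 nM in the dispensed reagent) in 20 mM phosphate pH 7.0 with 0.01% (detergent screen) or 0.0001% Triton X-100 was preincubated with compounds for 15 min at room temperature. Nitrocefin was then added from an 800 uM solution, and hydrolysis was followed at 480 nm.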
A number is an active result; [ ] = another dose, or the depositor's remark. The call rests on the fitted dose curve; in most records, active means well fitted curve in the direction sought with a large enough effect; inconclusive means small, poorly fitted or top-dose-only effect, or another doubt; inactive means no such curve, though single readings can be large; an effect the other way counts as inactive or inconclusive.

How did CCN(Cc1ccccc1)C(=O)CCc1c(C)nc2c(c(C)nn2-c2ccc(C)c(C)c2)c1C do in these assays?
AmpC detergent: inactive

Results for C=CCNC(=S)NNC(=O)c1ccc(OCCC)cc1 ?
AmpC no deterg: inactive; Pf growth 48h: inactive; AMA1 RON2 block: inactive; HCV inh: inactive; Pf growth 96h: inconclusive; AmpC detergent: inactive

How did CN1CCN(CCCNC(=O)c2ccc3c(=O)n(CCc4ccccc4)c(=O)[nH]c3c2)CC1 do in these assays?
AmpC no deterg: inactive; Pf growth 48h: inconclusive; AMA1 RON2 block: inactive; HCV inh: inactive; Pf growth 96h: inactive; AmpC detergent: inconclusive

What do the screens show for `CCOc1ccc(NC(=O)c2c3c(nc4ccccc24)CCC3)cc1`?
AmpC no deterg: inactive; Pf growth 48h: 4.15µM; AMA1 RON2 block: inactive; HCV inh: inactive; Pf growth 96h: 3.7µM; AmpC detergent: inactive

Results for CCn1cc(CNC(=O)c2ccc3nc(Cc4ccccc4F)oc3c2)cn1 ?
AmpC no deterg: inactive; Pf growth 48h: inactive; AMA1 RON2 block: inactive; HCV inh: 11µM; Pf growth 96h: inactive; AmpC detergent: inactive

Results for COc1ccc(CNC(=O)C2(CC3CC(c4ccccc4)=NO3)CCN(C(=O)C3CCCC3)CC2)cc1 (stereo unspecified) ?
AmpC no deterg: inactive; Pf growth 48h: inconclusive; AMA1 RON2 block: inactive; HCV inh: inactive; Pf growth 96h: 5.2µM; AmpC detergent: inactive

What do the screens show for `COCCn1nnnc1C(c1cc2cc(OC)ccc2[nH]c1=O)N1CCC(Cc2ccccc2)CC1` (stereo unspecified)?
AmpC no deterg: inactive; Pf growth 48h: 12µM; AMA1 RON2 block: inactive; HCV inh: inactive; Pf growth 96h: inactive; AmpC detergent: inconclusive

Results for O=C1NC(=Nc2ccc(F)cc2)SC1Cc1ccc(F)cc1 (stereo unspecified) ?
AmpC no deterg: inactive; Pf growth 48h: 9.3µM; AMA1 RON2 block: inactive; HCV inh: inactive; Pf growth 96h: 8.3µM; AmpC detergent: inactive

Results for Cc1cc2nc(C3CCN(Cc4nnnn4Cc4ccccc4)CC3)[nH]c2cc1C ?
AmpC no deterg: inactive; Pf growth 48h: inconclusive; AMA1 RON2 block: inactive; HCV inh: inconclusive; Pf growth 96h: 5.2µM; AmpC detergent: inactive

How did CCS(=O)(=O)N1CC(=O)N(c2cccc(Cl)c2C)C(C)(C(=O)NC2CCCCC2)C1 (stereo unspecified) do in these assays?
AmpC detergent: inactive

Results for COc1ccc(NC(=O)c2ncn(-c3ccccc3)n2)cc1Cl ?
AmpC detergent: inactive

What do the screens show for `Nc1nc(-c2ccccc2)cc(N2CCCCC2)n1`?
AmpC no deterg: inactive; Pf growth 48h: inactive; AMA1 RON2 block: inactive; HCV inh: inactive; AmpC detergent: inconclusive

Results for OCCN1CCN(CC(O)COc2ccc(C34CC5CC(CC(C5)C3)C4)cc2)CC1 (stereo unspecified) ?
AmpC no deterg: inactive; Pf growth 48h: inconclusive; AMA1 RON2 block: inactive; HCV inh: 13µM; Pf growth 96h: 12µM; AmpC detergent: inactive

What do the screens show for `Cc1nc2c(c(C)nn2-c2ccccc2)c(C)c1CCC(=O)Nc1ccc(CN2CCCC2)cc1`?
AmpC no deterg: inactive; Pf growth 48h: inconclusive; AMA1 RON2 block: inactive; HCV inh: inconclusive; Pf growth 96h: 2.1µM; AmpC detergent: inactive

What do the screens show for `Cc1ccc(OCc2nnc(SCC(=O)Nc3ccccc3C(C)C)o2)cc1`?
AmpC detergent: inactive

Results for COC(=O)c1nc2n(n1)C(c1cc(OC)ccc1OC)C(C(=O)Nc1ccc(C)cc1C)=C(C)N2 (stereo unspecified) ?
AmpC detergent: inactive

What do the screens show for `O=C(Nc1ncc(Cc2cccc(Cl)c2)s1)c1cccs1`?
AmpC no deterg: inactive; Pf growth 48h: inactive; AMA1 RON2 block: inactive; HCV inh: 22µM; Pf growth 96h: inactive; AmpC detergent: inactive

How did N#Cc1ccc(-c2ccccc2)nc1SCC(=O)c1cc2ccccc2oc1=O do in these assays?
AmpC no deterg: inactive; Pf growth 48h: 9.28µM; AMA1 RON2 block: inactive; HCV inh: inactive; Pf growth 96h: inconclusive; AmpC detergent: inactive

Results for COc1ccc(S(=O)(=O)N(C)C)cc1NC(=O)c1ccc2c(c1)NC(=O)C(C)S2 (stereo unspecified) ?
AmpC no deterg: inactive; Pf growth 48h: 9.28µM; AMA1 RON2 block: inactive; HCV inh: inconclusive; Pf growth 96h: 5.22µM; AmpC detergent: inactive

Results for O=C(/C=C/c1ccco1)NCC1(c2ccccc2)CCCC1 ?
AmpC no deterg: inactive; Pf growth 48h: inconclusive; AMA1 RON2 block: inactive; HCV inh: inactive; Pf growth 96h: inactive; AmpC detergent: inactive

Results for C=Cn1cc[n+](CC(=O)c2cc(C(C)(C)C)c(O)c(C(C)(C)C)c2)c1 ?
AmpC no deterg: inactive; Pf growth 48h: 6.6µM; AMA1 RON2 block: inactive; HCV inh: inconclusive; Pf growth 96h: 2.1µM; AmpC detergent: inactive

Results for CCC1(c2ccc(F)cc2)NC(=O)N(CC(=O)N2CC(=O)Nc3ccccc32)C1=O (stereo unspecified) ?
AmpC no deterg: inactive; Pf growth 48h: inconclusive; AMA1 RON2 block: inactive; HCV inh: inactive; Pf growth 96h: inactive; AmpC detergent: inconclusive

How did COC(=O)c1c(SC)nc2ccccc2c1OCc1ccc(Cl)cc1 do in these assays?
AmpC detergent: inactive

What do the screens show for `Cc1c(CC(=O)NCCCC(=O)O)c(=O)oc2cc3c(cc12)CCC(C)(C)O3`?
AmpC no deterg: inactive; Pf growth 48h: 2.6µM; AMA1 RON2 block: inactive; HCV inh: inactive; Pf growth 96h: inconclusive; AmpC detergent: inactive

What do the screens show for `CC(Oc1ccc(Cl)cc1Cl)C(=O)Nc1ccc(N2CCN(C)CC2)cc1` (stereo unspecified)?
AmpC no deterg: inactive; Pf growth 48h: 13.1µM; AMA1 RON2 block: inactive; HCV inh: inconclusive; Pf growth 96h: inactive; AmpC detergent: inactive

Results for COC(=O)c1c(C)nn(-c2ccc(OC(F)(F)F)cc2)c1-c1snnc1C ?
AmpC no deterg: inactive; Pf growth 48h: inconclusive; AMA1 RON2 block: inactive; HCV inh: inactive; Pf growth 96h: 13.1µM; AmpC detergent: inactive

Results for O=C(Nc1c(O)c2ccccc2oc1=O)c1cccc(F)c1 ?
AmpC detergent: inactive

How did COc1ccccc1CNC(=O)CCCCn1c(=O)c2ccccc2n(Cc2ccccc2C)c1=O do in these assays?
AmpC detergent: inactive

What do the screens show for `COCCNc1nc2c(c(=O)n(C)c(=O)n2C)n1Cc1cccc(C)c1`?
AmpC no deterg: inactive; Pf growth 48h: inactive; AMA1 RON2 block: inactive; HCV inh: 10µM; Pf growth 96h: inactive; AmpC detergent: inconclusive

Results for CCS(=O)(=O)c1ncc(Cl)c(C(=O)Nc2ccc(S(=O)(=O)N3CCCC(C)C3)cc2)n1 (stereo unspecified) ?
AmpC no deterg: inactive; Pf growth 48h: inactive; AMA1 RON2 block: inactive; HCV inh: 13µM; Pf growth 96h: inactive; AmpC detergent: inconclusive

How did COc1ccccc1N(C)S(=O)(=O)c1ccc(C(=O)NCc2ccc3c(c2)OCO3)cc1 do in these assays?
AmpC no deterg: inactive; Pf growth 48h: 9.28µM; AMA1 RON2 block: inactive; HCV inh: inconclusive; Pf growth 96h: inconclusive; AmpC detergent: inactive
